Measured values: PubChem BioAssay AID2314 (National Center for Advancing Translational Sciences (NCATS), 2010)
The campaign covered roughly 300,000 compounds. About 37,000 (12%) were called active. The sample holds actives, similar compounds and a random draw of the others, so the mix is not that of the screen. A number with no mark means an inactive call. No stated cut-off is given here; in the data, active means max response mostly above about 13% (no sharp cut-off); inactive means mostly below about 14%.

assay: Cycloheximide Counterscreen for Small Molecule Inhibitors of Shiga Toxin; details: cell reporter, cycloheximide protein synthesis inhibition counterscreen; stronger effect = higher value; further: read at 38.3 µM for the half of the compounds with a filed dose; 0% is about no effect

| Compound | max response |
| --- | --- |
| Cc1ccc(NNC(=O)C2CCC2)cc1C | -2.16% |
| CCOC(=O)C1(CC2CCCCO2)CCN(Cc2nc(-c3cccs3)oc2C)CC1 (stereo not drawn) | -1.4% |
| C/C(=N/Nc1nc(-c2ccccc2)c(CC(=O)O)s1)c1ccccc1 | 35% (active) |
| CCCCCC(=O)Nc1ccc(-c2cn3cccnc3n2)cc1 | 25.3% (active) |
| O=C(CCN1CCN(C/C=C/c2ccccc2)CC1)Nc1ccccc1Cl | -2.77% |
| CCOC(=O)C1CCN(S(=O)(=O)c2c(C)noc2C)CC1 | -1.8% |
| O=C(Nc1cccc2cccnc12)c1cccc(N2C(=O)CCC2=O)c1 | -3.63% |
| CCCCn1nc(C(=O)OCC(=O)Nc2sccc2C(N)=O)c2ccccc2c1=O | 11.3% |
| COc1cccc(CC(=O)Nc2nc(-c3ccc(OC)c(OC)c3)cs2)c1 | -5.12% |
| Cc1ccc(C(=O)NNC(=O)c2cccs2)cc1 | 33.4% (active) |
| Cc1cccc(NC(=O)c2cccc(C(F)(F)F)c2)c1 | 29.9% (active) |
| Cc1ccccc1NC(=O)c1ccc(COc2ccc3c(C)cc(=O)oc3c2)cc1 | -0.998% |
| O=C(c1c(F)cccc1Cl)N1CCN(c2ccccn2)CC1 | -8.36% |
| CC(=O)Cn1ncc(N2CCOCC2)c(Br)c1=O | 8.19% |
| CCCc1nnc(NC(=O)CCC(=O)N2CCN(S(=O)(=O)c3ccc(OC)cc3)CC2)s1 | -3.02% |
| Cc1cc(S(=O)(=O)N2CCOCC2)ccc1OCC(=O)Nc1cccc(C(F)(F)F)c1 | -3.96% |
| O=C(Oc1ccc(F)cc1)N1CCOCC1 | -1.5% |
| CC(C)(C)c1ccc(C(=O)NNC(=O)Cc2ccccc2)cc1 | 37.7% (active) |
| CCOc1ccc(NC(=O)c2nc(SCC)ncc2Cl)cc1 | -5.84% |
| CC(=O)Cc1nsc(NC(=O)c2ccc(Cl)cc2Cl)n1 | 27.8% |
| O=c1[nH]c(CCl)nc2cc(-c3ccc(Cl)cc3)sc12 | 3.01% |
| O=C(NCc1ccco1)C1CCCN1S(=O)(=O)c1ccccc1C(F)(F)F (stereo not drawn) | -2.95% |
| O=C(Nc1ccc(Cl)c(Cl)c1)c1ccccc1NC(=O)C1CC=CCC1C(=O)O (stereo not drawn) | 38.2% (active) |
| CCc1cc2c(NC(Cc3ccccc3)C(=O)O)ncnc2s1 (stereo not drawn) | 1.45% |

| Compound | max response |
| --- | --- |
| CC(C)c1ccc(Cc2nnc(NCCCO)[nH]c2=O)cc1 | 12.2% |
| CCCN1C(=O)C(Cc2nc3ccccc3c(=O)n2-c2ccccc2)c2cc(C)ccc21 (stereo not drawn) | -6.23% |
| Cc1ccc(N(C(=O)c2snc(C(N)=O)c2N)C(C(=O)NCC2CCCO2)c2c[nH]c3ccccc23)cc1 (stereo not drawn) | -1.6% |
| COc1ccc2[nH]c(=O)c(CNc3ccc(C)c(C)c3)cc2c1 | 15% (active) |
| Cc1cc(C)c(S(=O)(=O)N(C)CC(=O)NCC2CCCO2)c(C)c1 (stereo not drawn) | -2.82% |
| O=C(c1cccc([N+](=O)[O-])c1)N1CCN(C(=O)c2ccco2)CC1 | -0.729% |
| Cc1ccc(S(=O)(=O)c2ccc(Oc3ccccc3)cc2)cc1 | -0.97% |
| CC(NC(=O)C1CCCN(S(=O)(=O)c2ccc(-n3cnnn3)cc2)C1)c1ccc(F)cc1 (stereo not drawn) | 1.89% |
| CC(C)(C)C(=O)CN1C2=NCCN2c2ccccc21 | -2.32% |
| Cn1c(SCC(=O)c2cccs2)nnc1-c1ccco1 | 29.8% (active) |
| COc1ccccc1Nc1nc(N)nc(CSC(=S)N2CCOCC2)n1 | 23.7% (active) |
| COc1ccc(NC(=S)N2CCc3cc(OC)c(OC)cc3C2)cc1 | 14.2% |
| O=C(Nc1ccn(Cc2ccccc2)n1)c1cccc(F)c1 | 39% (active) |
| CC1=C(C)CC(C(=O)NNC(=O)c2ccccc2O)C(C(=O)O)C1 (stereo not drawn) | 15.2% (active) |
| C=C1/C(=C\C=C2\CCCC3(C)C2CCC3C(C)/C=C/C(O)C2CC2)CC(O)CC1O (stereo not drawn) | -6.77% |
| CC(C)=CCN1CCN(CCCc2ccccc2)CC1CCO (stereo not drawn) | -0.846% |
| COc1cccc(N(CC(=O)NC2CCCC2)C(=O)CCCC(=O)Nc2ccccn2)c1 | -1.64% |
| COC(=O)C1=C(C)N(c2ccc(Br)cc2)C(=O)/C1=C\c1ccco1 | 19.6% |
| CC(=O)c1ccc(S(=O)(=O)NCc2nnnn2-c2ccccc2)cc1 | -4.62% |
| COc1ccc(C2=NS(=O)(=O)N(C)C(C(=O)NC(C)c3ccccc3)=C2)cc1 (stereo not drawn) | -2.97% |
| COc1ccc(NC(=O)CSc2nncc(=O)n2N)cc1OC | -3.35% |
| C#CCN1C(=O)C(O)(CC(=O)c2cc(OC)ccc2OC)c2ccccc21 (stereo not drawn) | -0.954% |
| COc1cccc(NC(=O)C2C(c3ccccc3)C2(Cl)Cl)c1 (stereo not drawn) | 1.73% |
| CN(C)c1ccc(NC(=S)N(CCc2ccccc2)C2CC(=O)N(c3c(Cl)cccc3Cl)C2=O)cc1 (stereo not drawn) | 9.01% |

| Compound | max response |
| --- | --- |
| O=C1CCC(CCC(=O)N2CCCC(C(=O)c3ccc(Cl)cc3)C2)=NN1 (stereo not drawn) | 8.2% |
| C=CCCN(C(Cc1ccccc1)C(=O)OC)S(=O)(=O)c1cc(Br)ccc1Br (stereo not drawn) | -0.573% |
| CCC(=O)N1c2ccc(S(=O)(=O)NCc3ccco3)cc2CC1C (stereo not drawn) | 19.8% |
| CCc1ccc2oc(=O)cc(CN3CCCCC3C)c2c1 (stereo not drawn) | 10.3% |
| O=C1CCC(=O)N1c1ccc(NCCc2ccccc2F)c([N+](=O)[O-])c1 | 21.6% (active) |
| COc1ccc2c(CC(=O)N3CCc4cc(OC)c(OC)cc4C3)coc2c1 | -5.51% |
| CCC(C(=O)OC)n1cnc2c(oc3ccccc32)c1=O (stereo not drawn) | -2.56% |
| O=C(Nc1nsc(-c2ccccc2)n1)c1ccncc1 | 15.5% (active) |
| COc1ccccc1NC(=O)CCN1CCN(c2ccc(Cl)cc2)CC1 | -0.528% |
| CCOc1ccc(N/C(N)=N/c2nc(C)c(C)c(=O)[nH]2)cc1 | 0.863% |
| O=C(C(=O)N1CCc2ccccc2C1)N1CCc2ccccc2C1 | -2.04% |
| COc1cccc(CSc2nc3nc(C)cc(C)n3n2)c1 | 3.55% |
| Cc1nnc(SCC(=O)Nc2cccc(N)c2)n1-c1ccccc1 | -3.71% |
| O=C(c1cc(COc2c(F)cccc2F)on1)N1CCSCC1 | 54.8% (active) |
| NS(=O)(=O)c1ccc(CNC(=O)c2ccc(Cl)cc2[N+](=O)[O-])cc1 | -0.486% |
| O=C(N/N=C\c1cc(Br)c(Br)o1)C1COc2ccccc2O1 (stereo not drawn) | 9.2% |
| COc1ccc(-n2ncc3c2CC(C)(C)CC3NC(=O)CCc2c(C)noc2C)cc1 (stereo not drawn) | 1.45% |
| COC(=O)c1cc(CNC(=O)CC(C)c2ccccc2)ccc1OC (stereo not drawn) | 0.629% |
| C/C(=N\OCC(=O)Nc1ccc(Br)cc1)c1cccs1 | 7.82% |
| COc1ccc(NC(=O)CNC(=O)Cn2ccc3ccccc3c2=O)c(OC)c1 | -1.76% |
| CCc1cc2c(=O)c(-c3ccon3)c(N)oc2cc1OC | 40.8% (active) |
| Nc1nc(SCC(=O)N2CCN(S(=O)(=O)c3ccc(Cl)cc3)CC2)n[nH]1 | 6.07% |
| CCOc1cc(/C=C(\C#N)c2nc(-c3cccs3)c(NC(C)=O)s2)ccc1O | 1.82% |
| O=C(Cn1c(-c2cscn2)nc2ccccc21)Nc1ccc(Cl)cc1 | -2.37% |

| Compound | max response |
| --- | --- |
| O=C(NCCc1ccccc1)C1CC1 | 13% |
| Fc1ccc2nc(-c3ccccc3)nc(SCc3nnc(-c4ccccc4)o3)c2c1 | -4.64% |
| C=CCNc1nc(C)nc(OC)n1 | -3.36% |
| CCn1cc(CN2CCC(C(=O)Nc3cccc(-c4cccc(Cl)c4)c3)CC2)c(C)n1 | -9.71% |
| COc1ccc(S(=O)(=O)c2c[nH]c(=S)[nH]c2=O)cc1Cl | -3.71% |
| CCOc1cc(/C=C2\C(=N)N3N=C(C)SC3=NC2=O)ccc1OCCOc1ccccc1 | -1.53% |
| O=C(CSCc1ccc(Cl)cc1)N1CCCCC1 | 44.9% (active) |
| COc1ccc(S(=O)(=O)NCCc2c[nH]c3ccccc23)cc1OC | 2.61% |
| COC(=O)Cn1cc(/C=C/[N+](=O)[O-])c2ccccc21 | 0.349% |
| COc1ccc(CCC(=O)OCC(=O)Nc2ccc(C)c(S(=O)(=O)N(C)C)c2)cc1 | -1.02% |
| Cn1c(=NC(=O)CSCC(=O)N2CCOCC2)sc2ccccc21 | 11% |
| COc1ccc(NC(=O)c2c(C)oc3c2CCCC3)cc1 | 23.1% (active) |
| CC1(c2ccc3ccccc3c2)NC(=O)N(CC(N)=O)C1=O (stereo not drawn) | -1.55% |
| COc1ccc(S(=O)(=O)N(CC(=O)N/N=C/c2ccc(C(=O)O)cc2)Cc2ccccc2)cc1OC | -6.63% |
| CCC(C)c1ccccc1NC(=O)CN(C)CC(=O)Nc1ccccc1SC (stereo not drawn) | -13.3% |
| CN(Cc1ccccc1)S(=O)(=O)c1nnc(NC(=O)c2ccccc2F)s1 | -3.23% |
| CC(=O)Oc1ccc2c(C)c(CC(C)O)c(=O)oc2c1 (stereo not drawn) | -8.36% |
| Cc1nn(Cc2ccccc2Cl)c(Cl)c1C(=O)OC(C(=O)NC(N)=O)C(C)C (stereo not drawn) | -4.81% |
| CCN(C(=O)COC(=O)c1ccc(COc2ccc3c(C)cc(=O)oc3c2)cc1)C1CCS(=O)(=O)C1 (stereo not drawn) | 21.1% (active) |
| O=c1c([N+](=O)[O-])cccn1Cc1ccc(F)cc1Cl | -5.4% |
| C(=N\n1cnnc1)/c1cccnc1 | 0.339% |
